Source: PubChem BioAssay (National Center for Advancing Translational Sciences (NCATS))
KDM5B inhibitor = inhibitors of human KDM5B histone demethylase; Q9UGL1; KDM5B demethylase, FDH-coupled NADH fluorescence (FDH is formaldehyde dehydrogenase); Potency, µM (titrated, usually from 57.7 µM), most hits filed as inhibitors; hit rate 2.6% among 220,000; AID 1347165; active means well fitted inhibition curve with a large enough effect; further: 0% is about no effect; nearly all actives have a fitted effect of over 70% in size
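Compound dilutions met 200 nM (final) KDM5BΔAP for 10 min at room temperature before substrate addition. The substrate mix held 12.5 µM H3K4me3 with cofactors 25 µM α-ketoglutarate and 50 µM Fe²⁺. NADH signal gain over 30 min defined activity.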
Numbers without * were called inactive; i = inactive. This excerpt belongs to a sample that is enriched for hits. Potency means the concentration at half of the fitted maximal effect.

SMILES	KDM5B inhibitor
COC(=O)CNC(=O)c1cc(-c2cccc(C(F)(F)F)c2)c2nncn2n1	79.4µM*
COc1ccc(C2Cn3cnc(-c4nc(-c5ccc(OC)c(OC)c5)no4)c3CO2)cc1 (stereo unspecified)	i
CC(=O)N1N=C(c2ccc(F)cc2)CC1c1ccc2nccnc2c1 (stereo unspecified)	i
COc1ccc([C@H]2C[C@@H](O)[C@@H](O)[C@@H]2NCc2ccc(OC)nc2)cc1	i
CC(C)c1ccc(-c2nc(C3CC(=O)N(c4ccc(F)cc4)C3)no2)cc1 (stereo unspecified)	i
N#Cc1cccc(-c2ccnc(N[C@H]3CO[C@H]4[C@@H]3OC[C@@H]4NC(=O)C3CCCCC3)n2)c1	35.5µM*
Cc1cc(C)c(CNC(=O)c2cc(Nc3ccccc3)cc3ncn(C)c23)c(=O)[nH]1	i
CC(C)c1ccc([S+](=O)([O-])c2nnn3c2nc(NC2CC2)c2ccccc23)cc1	i
C[C@H](NC(=O)c1cc(-c2ccccc2)nc2ccccc12)C(=O)O	i
O=C(CCc1ccccc1)N1CCc2c(nc(-c3ccc(F)cc3)[nH]c2=O)C1	i
CCOC(=O)N1CCN(c2ccc(NS(=O)(=O)c3cc(F)ccc3F)cc2C(=O)O)CC1	i
CSc1nc2ccccc2c(=O)n1CC(=O)c1cc(C)c(C)cc1C	i
COc1ccc(Cl)cc1-c1ccc2c(c1)C(=O)N1CCN(C(=O)c3ccccc3)C[C@@H]1C(=O)N2	22.4µM*
CCN1c2cc(C(=O)Nc3ccccc3C(=O)OC)ccc2C(=O)N2CCCCCC21 (stereo unspecified)	i
COc1ccc(CNC(=O)Cn2ccc3cccc(OC)c32)cc1	i
COc1ccc(Cl)cc1-c1ccc2c(c1)C(=O)N1CCN(C(=O)CC(C)(C)C)C[C@@H]1C(=O)N2	i
O=C(CCC1CCN(S(=O)(=O)c2ccccc2)CC1)NCc1ccccc1	22.4µM*
Cc1ccc(-c2cc3c(=O)n(CCNC(=O)c4ccco4)ccn3n2)c(C)c1	i
CCCc1cc(C(=O)N2CCCC3(CCC(=O)N(CCOC)C3)C2)cs1 (stereo unspecified)	i
O=C(COc1ccccc1)N1CCC(n2cc(-c3nc(-c4ccccc4)no3)nn2)CC1	i
C/C(=N\OC(=O)c1ccc(F)cc1)c1ccc(C)cc1	i
O=C(N[C@H]1CO[C@H]2[C@@H]1OC[C@@H]2Nc1nccc(-c2cccs2)n1)c1ccccc1	35.5µM*
CCOc1ccc(-c2cc3ccccc3[nH]2)cc1	i
c1ccc(-c2cc3c(ccn3Cc3ccncc3)c(N3CCOCC3)n2)cc1	7.94µM*
CN(C)C(CNC(=O)c1cn(C2CCC(N)CC2)nn1)c1ccccn1 (stereo unspecified)	i
SMILES	KDM5B inhibitor
Cc1c2c(=O)n(-c3ccc(F)cc3)[nH]c2cc(=O)n1Cc1ccccc1	i
COc1cccc(-c2cc(C(=O)NCc3c(C)cc(C)[nH]c3=O)c3c(c2)N(C(C)C)CCO3)c1OC	28.2µM*
COc1ccccc1-c1noc(CCCC(=O)Nc2ccc(S(=O)(=O)N3CCC(C)CC3)cc2)n1	i
CNC1CCc2nn(CC3CC3)c(=O)n2CC1 (stereo unspecified)	i
CSc1ccccc1C(=O)Nc1cccc2ccccc12	i
COc1cc(F)ccc1-c1cc(C(=O)NCCc2cnc[nH]2)c2c(c1)N(C)CCO2	39.8µM*
O=C(NCC1CC1)c1ccc(Cn2ccn3nc4c(c3c2=O)CCCC4)cc1	i
COC(=O)CN1C(=O)CSc2ccc(S(=O)(=O)Nc3cccc(OC)c3)cc21	i
COc1cc(-c2cc3c(nc2OC)nc(CC2CC2)n3C)ccn1	39.8µM*
COCc1cc(NCCCNc2cccnc2)ncn1	14.1µM*
c1ccc(Cc2noc(-c3nc(-c4ccc5c(c4)OCO5)no3)n2)cc1	35.5µM*
Cc1ccc(CNC(=O)Cc2nn(C)c(=O)c3ccccc23)cc1F	i
CC(C)NC(=O)N1CCC(c2noc(-c3ccccc3)n2)C1 (stereo unspecified)	i
Cc1nc2ncccn2c1C(=O)N1CCC(c2nccn2CC(N)=O)CC1	28.2µM*
CN(Cc1ccc(F)cc1)S(=O)(=O)c1cccc2nsnc12	i
O=C(Nc1ccccc1F)C1Sc2nnc(-c3ccccc3)n2NC12CCCCC2 (stereo unspecified)	i
Cc1ncoc1C(=O)N1CCC2(CC1)CCC(O)(CN(C)C)CC2	i
CC(C)Sc1nnc(-c2nn(Cc3ccccc3)c(=O)c3ccccc23)o1	i
Cc1cnc2c(S(=O)(=O)NCCCN3CCCC3)cccc2c1	i
N#Cc1cccc(NC(=O)c2ccc3c(c2)NC(=O)CS3)c1	i
Cc1ccc(-c2cc(C(=O)O)c3cccc(C)c3n2)cc1C	i
CC(C)(C)c1ccnc(N[C@H]2CO[C@H]3[C@@H]2OC[C@@H]3NC(=O)c2cccs2)n1	i
Cn1c(CNC(=O)c2cccc(C3CCNC3)c2)nc2ccccc21 (stereo unspecified)	i
CCC(C(=O)Nc1nnc(CC2CCCC2)s1)c1ccccc1 (stereo unspecified)	i
COCCNC(=O)[C@@H](C)C1CC[C@@]2(C)Cc3sc(NC(=O)CN(C)C)nc3[C@@H](C)[C@@H]2[C@H]1O (stereo partly specified)	i
SMILES	KDM5B inhibitor
COC[C@@H]1CN(c2cnccn2)C[C@H]1C(=O)NCc1ccccc1F	20µM*
Cc1ccncc1C(=O)N1CCOc2c(O)cc(-c3ccccc3C)cc2C1	i
COc1cc(NC(=O)O[C@@H]2CO[C@H]3[C@@H]2OC[C@@H]3NC(=O)c2cccs2)cc(OC)c1	i
Cc1ccccc1NC(=O)CSC1=NS(=O)(=O)c2ccccc2N1Cc1ccccc1	i
CC(NC(=O)C1CCN(c2ccc(C#N)cn2)CC1)c1ccc(F)cc1 (stereo unspecified)	i
CCN(CC)S(=O)(=O)c1ccc(NCc2cc(C)ccc2C)cc1	i
COc1ccc(C(=O)N2CCC3(CC2)CC(=O)c2ccccc2O3)cc1	31.6µM*
COC(=O)C1=C(C)NC(=O)CC1C(=O)Nc1ccc(Cl)cc1 (stereo unspecified)	i
O=C(COc1ccc(NC(=O)C2CC2)cn1)NCc1ccccc1F	i
Cc1ccc2nc(C)c(C(=O)N(C)CCOc3ccc(F)cc3)cc2c1	i
COc1ccc(OC)c(NC(=O)Cn2ccn3nc4c(c3c2=O)CCCCC4)c1	i
O=C(Nc1ccccc1C(=O)NCCc1ccccc1)c1cnc2ccccc2n1	i
N#Cc1ccc(CCC(=O)c2cccs2)cc1	i
Cc1noc(CSc2ccccc2C(=O)N2CC=C(c3ccccc3)CC2)n1	i
O=C(O)CC1C(=O)NCCN1CC1CCCCC1 (stereo unspecified)	i
O=c1c2c(nc3cc[nH]n13)CN(S(=O)(=O)c1cccc(C(F)(F)F)c1)CC2	i
COc1cccc(/C=C2\Oc3cc(OS(=O)(=O)c4ccccc4)ccc3C2=O)c1	i
COc1ccc(CCC(=O)NCC(O)COCc2ccc(OC)cc2)cc1 (stereo unspecified)	i
COCCOC(=O)C1=C(C)N=C2SC=C(CC(=O)N3CCCC3)N2C1c1cccc(F)c1 (stereo unspecified)	i
Cn1c(CN2CCOC[C@H]2c2ncc(-c3ccc(Cl)cc3)[nH]2)nc2ccccc21	i
Cn1cc(CN2CC3(COCC(=O)N(Cc4cccc(OC(F)(F)F)c4)C3)C2)cn1	i
CN(C)C[C@@H]1CN(c2ccccn2)C[C@H]1NC(=O)c1ccoc1	28.2µM*
O=C(CCC(=O)c1ccc2c(c1)CCC2)NC1CCCc2ccccc21 (stereo unspecified)	i
Cc1ccc(CN(C)CC(=O)NC(C)c2ccc(C)c(C)c2)o1 (stereo unspecified)	i
O=C(NC1CCN(Cc2ccccc2)CC1)c1cccc(Br)c1	i
OC1CC(c2cc(N3CCC(c4nc5ccccc5[nH]4)CC3)ncn2)C1 (stereo unspecified)	i
